# In PubChem BioAssay (NCATS):
# Where “and” joins values, the source holds several entries; their conditions need not be identical. Equal values may be shown once. Results filed as inconclusive are left out. A call without a number means that no potency is given here. Some structures have more than one record in an assay (separate samples or runs), and their calls can disagree. Calls of active or inactive are those of the source. Calls come from the whole dose curve; as a rule, active = well fitted inhibition curve with a large enough effect; inconclusive = small, poorly fitted or top-dose-only effect; inactive = flat fitted curve, though single readings scatter.
# Biological target: Phospholipid hydroperoxide glutathione peroxidase GPX4 (Homo sapiens) (UniProt P36969)
# Assay: Primary qHTS Assay for Inhibitors of Recombinant Selenoprotein Glutathione Peroxidase 4 (GPX4) (AID 1845192); note: nearly all actives have a fitted effect of over 65% in size
# Conditions: recombinant GPX4, GR-coupled NADPH fluorescence, 15 min; series mostly up to 50 µM
# Source text: Assay Provider: Elias S.J. Arner MD PhD.
# Department of Medical Biochemistry and Biophysics
# Karolinska Institutet, Solna, Stockholm, Sweden
# Selenoprotein glutathione peroxidases (GPX), like the ubiquitously expressed GPX1 and the ferroptosis modulator GPX4, enact their antioxidant activities by reducing hydroperoxides using glutathione. […] GPX1 and GPX4 inhibitors have thus shown promise as anti-cancer agents. Existing inhibitors are often promiscuous, or modulate GPX activity only indirectly, so novel direct inhibitors identified through screening against GPX1 and GPX4 could be valuable. Here, we developed optimized glutathione reductase (GR)-coupled GPX assays for the biochemical high-throughput screen (HTS) of almost 12,000 compounds with known mechanisms of action. Initial hits were triaged using a GR counter-screen, assessed for isoform specificity using a separate GPX2 assay, and were assessed for general selenocysteine-targeting activity using a thioredoxin reductase (TXNRD1) assay. With this suite of assays, we identified novel GPX1/GPX2- and GPX4-specific inhibitors and can here present a validated pipeline for future discovery research for selenoprotein-targeting agents.
# SEQUENCE No. (e.g., 1, 2, 3, etc.); […] (e.g., Cells, Incubation, Reagent, etc.); VALUE; DESCRIPTION.
# 1; Reagent 1; 3 uL; 333.33 nM GPx4 enzyme or no enzyme control in 1536-well, black, solid Greiner assay plate.
# 2; Compound; 25 nL; Kalypsis pin tool (Wako USA) equipped with a 1536-well pin head.
# 3; Incubation; 30 min; room temperature.
# 4; Reagent 2; 1 uL; 500 nM GR, 5 mM GSH, 2.5 mM NADPH solution
# 5; Reagent 3; 1 uL; 2.5 mM CHP in 50% EtOH.
# 6; Detection; Fluorescence; ViewLux microplate reader, excitation 340 nm and emission 450 nm.
# 7; Incubation; 15 min; room temperature.
# 8; Detection; Fluorescence; ViewLux microplate reader, excitation 340 nm and emission 450 nm.
# NOTES (numbers refer to Sequence numbers above)
# 1. 3 µL of 333.33 nM GPX4 and 0.016% BSA in assay buffer (50 mM Tris-HCl, 2 mM EDTA (pH 7.5), 150 mM NaCl) was added to columns 3-48 of 1536-well plates using a BioRAPTR Flying Reagent Dispenser (Let's Go Robotics (LGR), Carlsbad, CA). A no-enzyme control (0.01% BSA in TES assay buffer) was added to columns 1-2.
# 2. 25 nL, library and DMSO controls were added to each well with a pin tool (Kalypsys).
# 3. The assay plates were incubated for 30 minutes at room temperature.
# 4. 1 µL of master mix (500 nM glutathione reductase (GR), 5 mM reduced glutathione (GSH), 2.5 mM NADPH in assay buffer) was added.
# 5. 1 µL of cumene hydroperoxide (CHP) ([2.5 mM] in 50% EtOH) was then added within 5 minutes to initiate the reaction. Final concentrations were: 200 nM GPX4, 1 mM GSH, 0.5 mM CHP, 0.5 mM NADPH, 100 nM GR, 0.01% BSA.
# 6. Initial fluorescence readout (t=0) at 340/450 nm was measured using a ViewLux multimodal detector (PerkinElmer, Waltham, MA).
# 8. Endpoint fluorescence readout (t=15) at 340/450 nm was measured 15 min after room temperature incubation.
# Potency is the fitted concentration of half-maximal effect.
# Sequence of Phospholipid hydroperoxide glutathione peroxidase GPX4 (Homo sapiens) (P36969 whole entry, looked up): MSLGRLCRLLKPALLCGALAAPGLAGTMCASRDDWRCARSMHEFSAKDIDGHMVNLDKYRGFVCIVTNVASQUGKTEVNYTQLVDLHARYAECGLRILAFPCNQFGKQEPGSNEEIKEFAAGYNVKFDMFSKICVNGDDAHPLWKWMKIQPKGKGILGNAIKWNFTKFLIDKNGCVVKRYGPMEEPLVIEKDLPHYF
Compound,Potency,outcome,"activity change, negative = inhibition"
CC(CN1c2ccccc2Sc2cccnc21)N(C)C (stereo not given),inactive,–,–
CC(C)(C)c1ccc2c(S(=O)(=O)O)c(C(C)(C)C)ccc2c1,12.6 µM (active),–,–
Cc1cc(-c2ccc(N=Nc3c(S(=O)(=O)O)cc4cc(S(=O)(=O)O)cc(N)c4c3O)c(C)c2)ccc1N=Nc1c(S(=O)(=O)O)cc2cc(S(=O)(=O)O)cc(N)c2c1O,inactive,–,–
N=C(N)c1ccc(/C=C/c2ccc(C(=N)N)cc2O)cc1,inactive,–,–
CCCCCCCCCCCCCCCCCCCCCC(=O)Nc1ccn([C@@H]2O[C@H](CO)[C@@H](O)[C@@H]2O)c(=O)n1,inactive,–,–
CO[C@@H]1[C@H](OC(=O)/C=C/C=C/C=C/C=C/C(=O)O)CC[C@]2(CO2)[C@H]1[C@@]1(C)O[C@@H]1CC=C(C)C,14.1 µM (active),–,–
CCCC(=O)Nc1c(I)cc(I)c(CC(CC)C(=O)O)c1I (stereo not given),inactive,–,–
C=C(C)C1CC=C(C)CC1 (stereo not given),inactive,–,–
O=C(OCc1ccccc1)c1ccc(O)cc1,inactive,–,–
C=CC[N+]1([C@H]2C[C@H]3[C@@H]4CC[C@H]5C[C@H](O)[C@@H](N6CCOCC6)C[C@]5(C)[C@H]4CC[C@]3(C)[C@H]2OC(C)=O)CCCC1,inactive,–,–
NC[C@H]1O[C@H](O[C@H]2[C@H](O)[C@@H](O[C@H]3O[C@H](CO)[C@@H](O)[C@H](N)[C@H]3O)[C@H](N)C[C@@H]2N)[C@H](O)[C@@H](O)[C@@H]1O,–,inactive [at 4.52 µM],–
FC(F)(F)C(F)(F)C(F)(F)C(F)(F)C(F)(F)C(F)(F)F,inactive,–,–
O=C(OC[C@H]1O[C@@H](OC(=O)c2cc(O)c(O)c(OC(=O)c3cc(O)c(O)c(O)c3)c2)[C@H](OC(=O)c2cc(O)c(O)c(OC(=O)c3cc(O)c(O)c(O)c3)c2)[C@@H](OC(=O)c2cc(O)c(O)c(OC(=O)c3cc(O)c(O)c(O)c3)c2)[C@@H]1OC(=O)c1cc(O)c(O)c(OC(=O)c2cc(O)c(O)c(O)c2)c1)c1cc(O)c(O)c(OC(=O)c2cc(O)c(O)c(O)c2)c1,4.47 µM (active),–,–
FCOC(C(F)(F)F)C(F)(F)F,inactive,–,–
FC(F)OC(Cl)C(F)(F)F (stereo not given),inactive,–,–
C[N@+]12CCCC[C@@H]1CCC(=C(c1cccs1)c1cccs1)C2,inactive,–,–
Nc1nc2c(c(=O)[nH]1)N(C=O)C(CNc1ccc(C(=O)N[C@@H](CCC(=O)O)C(=O)O)cc1)CN2 (stereo not given in full),–,–,-4.6% [at 0.409 µM] (inactive)
CC[C@H]1OC(=O)[C@H](C)[C@@H](O[C@H]2C[C@@](C)(OC)[C@@H](O)[C@H](C)O2)[C@H](C)[C@@H](O[C@@H]2O[C@H](C)C[C@H](N(C)C)[C@H]2O)[C@](C)(O)C[C@@H](C)CN(C)[C@H](C)[C@@H](O)[C@]1(C)O,inactive,–,–
CN(C)CCOc1ccc(/C(=C(/CCCl)c2ccccc2)c2ccccc2)cc1,inactive,–,–
CN(C)CCC(O)(c1ccccc1)c1ccccc1Cl (stereo not given),inactive,–,–

Compound,Potency,outcome,"activity change, negative = inhibition"
Cc1cccc(C)c1NC(=O)C1CCCCN1C (stereo not given),inactive,–,–
CN(C)c1ccc(C(=C2C=CC(=[N+](C)C)C=C2)c2c(O)c(S(=O)(=O)[O-])cc3cc(S(=O)(=O)O)ccc23)cc1,inactive,–,–
CC(C)CCCC(C)NC(C)C (stereo not given),inactive,–,–
COc1ccc([C@@H]2CC(=O)c3c(O)cc(O[C@@H]4O[C@H](CO[C@@H]5O[C@@H](C)[C@H](O)[C@@H](O)[C@H]5O)[C@@H](O)[C@H](O)[C@H]4O)cc3O2)cc1O,inactive,–,–
C=CC[C@@H]1/C=C(\C)C[C@H](C)C[C@H](OC)[C@H]2O[C@@](O)(C(=O)C(=O)N3CCCC[C@H]3C(=O)O[C@H](/C(C)=C/[C@@H]3CC[C@@H](O)[C@H](OC)C3)[C@H](C)[C@@H](O)CC1=O)[C@H](C)C[C@@H]2OC,inactive and 2.82 µM (active),–,–
CN[C@@H]1[C@@H](O)[C@@H](O[C@@H]2[C@@H](O)[C@H](O[C@H]3O[C@H](CN)[C@@H](O)[C@H](O)[C@H]3O)[C@@H](N)C[C@H]2NC(=O)C(O)CN)OC[C@]1(C)O (stereo not given in full),inactive,–,–
C[C@H]1O[C@@H](O[C@H]2[C@@H](O)C[C@H](O[C@H]3[C@@H](O)C[C@H](O[C@H]4CC[C@@]5(C)[C@H](CC[C@@H]6[C@@H]5C[C@@H](O)[C@]5(C)[C@@H](C7=CC(=O)OC7)CC[C@]65O)C4)O[C@@H]3C)O[C@@H]2C)C[C@H](O)[C@@H]1O,inactive,–,–
COc1ccc2c(=O)c(C)c(-c3ccccc3)oc2c1CN(C)C,inactive,–,–
Nc1nc(=O)n([C@@H]2CS[C@H](CO)O2)cc1F,inactive,–,–
O=P(O)(O)OP(=O)(O)O,inactive,–,–
O=C(Nc1ccc(O)cc1)c1ccccc1O,inactive,–,–
CCN(CC)CCOc1ccc2nc(N(C)C)sc2c1,inactive,–,–
CN(C)CCC=C1c2ccccc2C(C)(C)c2ccccc21,inactive,–,–
C=C1[C@H](CO)[C@@H](O)C[C@@H]1n1cnc2c(=O)[nH]c(N)nc21,inactive,–,–
O=[N+]([O-])O[C@@H]1CO[C@H]2[C@@H]1OC[C@@H]2O,inactive,–,–
NC(=O)OCC(O)COc1ccc(Cl)cc1 (stereo not given),inactive,–,–
O=C(O)c1ccc(NC(=O)[C@H](Cc2ccc(O)cc2)NC(=O)c2ccccc2)cc1,inactive,–,–
CCOC(=O)[C@@H](N)CS,14.1 µM (active),–,–
O=C1c2ccccc2C(=O)c2c1ccc(O)c2O,inactive,–,–
CC(/C=C/C=C(\C)C(=O)O[C@@H]1O[C@H](CO[C@@H]2O[C@H](CO)[C@@H](O)[C@H](O)[C@H]2O)[C@@H](O)[C@H](O)[C@H]1O)=C\C=C\C=C(C)\C=C\C=C(/C)C(=O)O[C@@H]1O[C@H](CO[C@@H]2O[C@H](CO)[C@@H](O)[C@H](O)[C@H]2O)[C@@H](O)[C@H](O)[C@H]1O,inactive,–,–
